RECQ1 inh-1: inhibitors of human RECQ1 DNA helicase | RECQ1 DNA unwinding, red fluorescence kinetic read | Potency, µM (top dose mostly 57.3 µM), for the others: top-dose activity, negative = inhibition, most hits filed as inhibitors | 240,000 tested, 0.54% active | P46063;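 note: plate controls were vehicle for no effect and no enzyme for full effect; nearly all actives have a fitted effect of over 30% in size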
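50 nM RECQ1T1 preincubated 15 min with compound in Tris pH 8.0 buffer with MgCl2, DTT, Tween-20 and 2.5 ug/ml poly(dI-dC); started with 200 nM TAMRA/BHQ-2 forked duplex and 2 mM ATP. Unwinding read as fluorescence (525/598 nm), two reads 2 h apart.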
APEX1 inh: APE1 (human) endonuclease inhibition; Potency, µM (top dose mostly 65.8 µM), for the others: top-dose activity change, negative = inhibition, actives largely listed as inhibitors; recombinant APE1, TAMRA/BHQ-2 abasic DNA cleavage fluorescence; P27695; AID 2517; 350,000 tested, 0.35% active;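 note: plate controls were vehicle for no effect and reference inhibitor for full effect; nearly all actives have a fitted effect of over 55% in size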
Target sequence (P27695 whole entry, looked up): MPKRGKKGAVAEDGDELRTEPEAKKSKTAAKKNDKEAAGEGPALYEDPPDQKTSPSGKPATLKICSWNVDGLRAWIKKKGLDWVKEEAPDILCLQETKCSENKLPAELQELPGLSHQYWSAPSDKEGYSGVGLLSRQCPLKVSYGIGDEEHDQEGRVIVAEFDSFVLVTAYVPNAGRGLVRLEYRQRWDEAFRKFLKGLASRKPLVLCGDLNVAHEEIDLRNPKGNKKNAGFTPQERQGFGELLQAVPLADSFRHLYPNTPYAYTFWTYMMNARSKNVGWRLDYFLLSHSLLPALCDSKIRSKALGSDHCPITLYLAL
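Activity was derived from the fluorescence gain between first and third kinetic reads (60 s intervals, ex 525/em 598 nm) after 50 nM THF-abasic TAMRA/BHQ-2 duplex was added to 0.75 nM APE1 preincubated 15 min with compound.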
L3MBTL1 inh: blocks human L3MBTL1. AlphaScreen L3MBTL1–H3K9me1 peptide binding. 230,000 tested, 0.66% active. Potency, µM (doses to about 57.1 µM), inactives show top-dose activity, negative = inhibition, actives largely listed as inhibitors; note: nearly all actives have a fitted effect of over 60% in size
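AlphaScreen assay: L3MBTL1 (50 nM final) was preincubated 30 min at room temperature with biotinylated H3(1-15)K9me1 peptide (75 nM final), then 30 min with library compounds; streptavidin donor and nickel chelate acceptor beads (10 ug/mL final) added, 30 min dark.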
BLM helicase inh: Bloom syndrome helicase (human) inhibition. Potency, µM (series often up to 56.1 µM), for the others: at the top dose activity change, negative = inhibition, hits mostly inhibitors. recombinant BLM DNA unwinding, fluorescence dequenching. P54132. 350,000 tested, 0.2% active;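 note: plate controls were vehicle for no effect and no enzyme for full effect; nearly all actives have a fitted effect of over 35% in size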
JMJD2E inh: JMJD2E (human) inhibition; JMJD2E catalytic domain, FDH-coupled NADH fluorescence (FDH is formaldehyde dehydrogenase); Potency, µM (top dose mostly 57.1 µM), without a hit: at the top dose activity change, negative = inhibition, actives largely listed as inhibitors; 230,000 tested, 1.6% active; active = well fitted inhibition curve with a large enough effect, not every such curve was filed as active; inconclusive = small, poorly fitted or top-dose-only effect, or another doubt; inactive = no such curve, though single readings can be large or run the other way;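 note: 0% = wells with enzyme and -100% = buffer wells without enzyme; nearly all actives have a fitted effect of over 50% in size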
Target sequence (B2RXH2 1-337 limits assumed): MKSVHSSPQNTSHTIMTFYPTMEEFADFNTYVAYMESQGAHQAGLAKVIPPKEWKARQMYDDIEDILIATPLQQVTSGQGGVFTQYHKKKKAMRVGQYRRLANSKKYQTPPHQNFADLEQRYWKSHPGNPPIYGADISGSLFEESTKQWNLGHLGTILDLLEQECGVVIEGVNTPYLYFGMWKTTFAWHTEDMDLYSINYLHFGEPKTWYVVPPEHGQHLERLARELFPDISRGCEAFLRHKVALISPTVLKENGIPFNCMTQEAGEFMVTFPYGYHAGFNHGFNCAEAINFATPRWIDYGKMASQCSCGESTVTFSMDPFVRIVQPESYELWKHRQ
TDP1 inh: inhibitors of human tyrosyl-DNA phosphodiesterase TDP1; Q9NUW8; recombinant TDP1, AlphaScreen DNA substrate cleavage; Potency, µM (doses to about 130 µM), for the others: at the top dose activity change, negative = inhibition, usual class: inhibitors; 350,000 tested, 0.28% active; note: nearly all actives have a fitted effect of over 40% in size
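AlphaScreen read-out: signal falls as enzyme removes the 3' tyrosine-FITC from a 5'-biotinylated DNA oligo (15 nM, 5 min, RT). Enzyme was E. coli-made recombinant Tdp1 at 1 nM, exposed to compound for 15 min beforehand; beads 10 ug/ml, 10 min.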
RECQ1 inh conf: confirmation of human RECQ1 helicase inhibitors; RECQ1 helicase DNA unwinding, fluorescence; shares compounds with RECQ1 inh-1; Potency, µM (highest dose often 229 µM), without a hit: at the top dose activity change, negative = inhibition, usual class: inhibitors; 610 tested, 28% active; AID 2708; note: nearly all actives have a fitted effect of over 45% in size
ADP FP counter: ADP displacement flagged in RECQ1 inhibitor counter-screen; shares compounds with RECQ1 inh-1; ADP fluorescence polarization displacement counterscreen; Potency, µM (titrated, usually from 228 µM), inactives show at the highest dose activity change, negative = inhibition, most hits filed as inhibitors; 530 tested, 27% active; note: nearly all actives have a fitted effect of over 45% in size
RECQ1 inh-2: blocks human RECQ1 DNA unwinding; 1,100 tested, 15% active; shares compounds with RECQ1 inh-1; AID 504841; Potency, µM (highest dose often 119 µM), without a hit: at the top dose activity, negative = inhibition, actives largely listed as inhibitors; recombinant RECQ1 DNA unwinding, red fluorescence; note: nearly all actives have a fitted effect of over 50% in size
Starred values were filed as active, the others as inactive; i = inactive; ? = inconclusive; · = no result given; [ ] = another dose, or the depositor's remark. This is one part of a sample in which hits are shown more often than they occur. Unless noted, calls come from the whole dose curve; as a rule, active = well fitted curve in the direction sought with a large enough effect; inconclusive = small, poorly fitted or top-dose-only effect, or another doubt; inactive = no such curve, though single readings can be large; an effect the other way counts as inactive or inconclusive. Unless noted, % is set by controls: 0 for no effect and ±100 for the full control effect; potency is the fitted concentration of half-maximal effect.

SMILES	RECQ1 inh-1	APEX1 inh	L3MBTL1 inh	BLM helicase inh	JMJD2E inh	TDP1 inh	RECQ1 inh-2	others
COc1ccc(/C=C(\NC(=O)c2ccc(OC)cc2)C(=O)NC(CCSC)C(=O)O)cc1 (stereo not given)	i	-1.2%	·	-3.3%	-1.5%	-1.6%	·	RECQ1 inh conf=-1.5%;ADP FP counter=-11.6%
O=c1c2c(-c3ccco3)csc2nc(SCc2cn3cccnc3n2)n1-c1ccccc1	12.6µM*	-1.7%	-16.9%	-11.2%	?	-4.0%	-22.5%
Cc1ccc(-n2nc(-c3ccco3)cc2C(=O)O)c(C)c1	20µM*	?	7.94µM*	-16.4%	?	·	?
COCCNC(=O)c1c(C)oc2nc(C)nc(N3CCOCC3)c12	·	·	·	0.8%	·	2.1%	·
O=C(/C=C/c1ccccc1)NCCc1ccccc1	17.8µM*	7.94µM*	·	-19.8%	-10.8%	·	?	RECQ1 inh conf=11.3%[114 µM];ADP FP counter=?
Cc1nc(/N=C(\N)NC(=O)N2c3ccccc3Sc3ccccc32)nc2ccccc12	-5.9%	-8.9%	-17.4%	6.0%	-14.9%	9.5%	·	RECQ1 inh conf=3.2%;ADP FP counter=-4.5%
CCN(c1ccc(OC)cc1)S(=O)(=O)c1ccc2c(c1)CCN2C(=O)CCC(=O)O	-10.3%	-0.7%	1.1%	0.5%	-1.4%	-3.4%	·	RECQ1 inh conf=8.7%;ADP FP counter=-12.4%
O=C(CSc1ccc(Cl)cc1)Nc1ccc(-c2nc3ccccc3[nH]2)cc1	28.2µM*	-6.1%	2.2%	-10.7%	?	-5.3%	-28.0%
CCOC(=O)N1CCC(NC(=O)c2cccc3c2C(=O)N(c2ccc(OC)cc2)C3)CC1	11.2µM*	?	·	?	?	·	·	RECQ1 inh conf=14.1µM*;ADP FP counter=6.5%[91.9 µM]
COc1cccc(/C=N/Nc2nccnc2Cl)c1O	i	-5.0%	?	-6.0%	?	8.4%	·
COc1cc2c(cc1OC)C1(O)C(=O)c3ccc(O)c(C(=O)O)c3OC1CO2 (stereo not given)	-4.8%	-5.4%	·	5.6%	?	12.4%[56.1 µM]	·
Cc1cc(C(=O)OCC(=O)c2ccc(Cl)c([N+](=O)[O-])c2)c2cccc(C)c2n1	17.8µM*	?	?	-17.2%	-19.2%	8.2%	-13.3%
O=c1cc(-c2cccc(O)c2)oc2cc(O)ccc12	i	-5.2%	·	-7.6%	0.3%	14.1%[56.1 µM]	·
Cc1cc(C)n(CC(=O)N/N=C/c2cc([N+](=O)[O-])ccc2O)n1	1.7%	?	?	-9.8%	5.0%	0.6%	·
O=C(NC(Cc1ccccc1)C(=O)O)/C(=C/c1ccc([N+](=O)[O-])cc1)NC(=O)c1ccco1 (stereo not given)	·	3.3%	·	3.2%	·	0.0%	·
CC(N)CCCP(=O)(O)O (stereo not given)	i	-2.5%	·	·	·	-6.1%	·
CCOC(=O)C1=C(N)n2c(s/c(=C\c3ccco3)c2=O)=C(C(=O)OCC)C1c1ccco1 (stereo not given)	?	?	-2.8%	-11.3%	-25.5%	3.1%	?
CCCC(=O)NCCCCNC(=O)CCC	-5.6%	1.9%	-1.5%	0.1%	-19.5%	1.1%	·
COc1cccc(CN2C(=O)c3ccccc3NC2c2ccc(OC)c(COc3ccc(NC(C)=O)cc3)c2)c1 (stereo not given)	·	·	·	·	·	1.4%	·
CCOC(=O)C1=C(N)n2c(s/c(=C\c3ccco3)c2=O)=C(C(=O)OC(C)C)C1c1ccco1 (stereo not given)	31.6µM*	?	-3.3%	-11.8%	?	12.9%[56.1 µM]	-25.8%
COc1ccc2sc(N(Cc3cccnc3)C(=O)C3COc4ccccc4O3)nc2c1 (stereo not given)	·	·	·	-5.6%	·	2.6%	·
Cc1ccc(S(=O)(=O)N(C)C)cc1NC(=O)COC(=O)c1n[nH]c(=O)c2ccccc12	-5.4%	1.7%	3.3%	3.4%	2.3%	1.8%	·	RECQ1 inh conf=13.2%;ADP FP counter=?
O=C(NC(Cc1ccccc1)C(=O)O)/C(=C/c1ccco1)NC(=O)c1cccc([N+](=O)[O-])c1 (stereo not given)	i	-9.7%	·	-1.5%	-6.5%	-8.1%	·	RECQ1 inh conf=4.5%;ADP FP counter=-3.7%
COc1ccc(Nc2nnc(-c3ccc(O)cc3)c3ccccc23)cc1C(N)=O	?	1.4%	4.8%	-11.0%	-3.8%	5.5%	-12.9%
NC(=O)CSc1nc2scc(-c3ccco3)c2c(=O)n1-c1ccccc1	28.2µM*	10.9%	·	?	?	-4.8%	?	RECQ1 inh conf=?;ADP FP counter=-5.1%[91.9 µM]
SMILES	RECQ1 inh-1	APEX1 inh	L3MBTL1 inh	BLM helicase inh	JMJD2E inh	TDP1 inh	RECQ1 inh-2	others
Cc1ccc(C)n1-c1sc2c(c1C(=O)O)CCCC2	12.6µM*	?	?	-17.7%	-29.9%	·	8.91µM*	RECQ1 inh conf=56.2µM*;ADP FP counter=?
C/C(N)=C(/C#N)C(=O)CSc1nnnn1-c1ccccc1	-15.3%	?	-13.0%	-11.8%	?	·	·
COc1ccc(Cn2nnnc2C(c2cccnc2)N2CCN(c3ccc(O)cc3)CC2)cc1 (stereo not given)	1.26µM*	9.5%	-7.7%	-1.6%	-21.6%	4.2%	-0.2%	RECQ1 inh conf=0.4%[114 µM];ADP FP counter=8.2%[91.9 µM]
O=C(Nc1ccc(F)cc1)c1cccc2c1C(=O)N(CC1CCCO1)C2 (stereo not given)	·	7.2%	-0.8%	-8.0%	·	·	·
O=C1c2ccccc2C(=O)N1c1cccc(Cl)c1	·	·	·	·	·	-0.2%	·
COc1ccc(C(=O)NCc2ccc3c(c2)cc(C)n3C)cc1	?	?	-20.1%	-5.4%	?	·	-0.1%
CCc1cc(=O)oc2c(C)c3c(cc12)CN(CCc1ccccc1OC)CO3	·	·	·	-3.8%	·	4.9%	·
CCC(=O)Nc1ccccc1-c1nc2ccccc2n(CC(=O)c2ccc(Br)cc2)c1=O	·	·	·	1.8%	·	2.9%	·
CCc1nnc(NS(=O)(=O)c2ccc(NC(=S)NC(=O)/C=C/c3ccc(C(C)C)cc3)cc2)s1	?	-4.9%	-0.2%	-20.4%	-10.9%	-10.4%	?
CCC(C)(C)C(=O)O[C@@H]1C[C@@H](C)C=C2C=C[C@H](C)[C@H](CC[C@@H]3C[C@@H](O)CC(=O)O3)[C@H]21	-17.5%	-8.8%	·	-16.6%	-21.3%	9.5%	·

Source: PubChem (National Center for Advancing Translational Sciences (NCATS))
